# Values joined by “and” are separate entries in the source; they are usually repeats but may differ in a detail not shown here. Equal values may be shown once. Hit rate of the full screen: of about 290,000 compounds, about 230 (0.079%) were called active. Cut-off read from the data, not from the text of the source: active = inhibition above about 40%; inactive = the rest. This excerpt belongs to a sample that is enriched for actives.
# Target: Cyclic GMP-AMP synthase (Homo sapiens) (UniProt Q8N884)
# Assay: Biochemical Kinase-Glo luminescence primary assay, human cyclic GMP-AMP synthase inhibition (AID 1259398);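 note: 0% = vehicle reaction and 100% = reaction without DNA for no activity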
# Conditions: recombinant h-cGAS, ATP depletion, at 12.5 µM, hits give high values
# Cyclic GMP-AMP synthase (Homo sapiens), sequence (Q8N884 whole entry, looked up): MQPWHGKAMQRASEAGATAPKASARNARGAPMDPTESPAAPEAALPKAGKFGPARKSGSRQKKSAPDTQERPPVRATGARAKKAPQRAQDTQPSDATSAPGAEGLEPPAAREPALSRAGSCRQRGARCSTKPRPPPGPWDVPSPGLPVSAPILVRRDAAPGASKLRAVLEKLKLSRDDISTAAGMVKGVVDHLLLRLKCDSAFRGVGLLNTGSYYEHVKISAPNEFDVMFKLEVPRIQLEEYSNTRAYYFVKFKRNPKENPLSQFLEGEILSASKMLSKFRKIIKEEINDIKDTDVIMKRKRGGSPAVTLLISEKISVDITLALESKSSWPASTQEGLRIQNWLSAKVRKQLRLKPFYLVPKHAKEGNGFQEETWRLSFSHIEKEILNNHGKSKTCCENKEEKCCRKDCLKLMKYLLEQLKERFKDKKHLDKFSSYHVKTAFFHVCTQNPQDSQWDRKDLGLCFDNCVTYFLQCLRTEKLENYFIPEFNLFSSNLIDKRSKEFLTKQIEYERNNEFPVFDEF
row,Structure (SMILES),inhibition
1,CS(=O)(=O)N1CCCC(NCc2ccc(-c3ccc(C(F)(F)F)cc3)o2)C1 (centres undefined),-7.61% (inactive)
2,Cc1cccc(-n2ccc3nc(N4CCCCC4)ncc3c2=O)c1,-4.1% (inactive)
3,COc1ccc(-c2nc3ccccc3c(=O)n2Cc2ccc(F)cc2)c(OC)c1OC,-5.68% (inactive)
4,CS(=O)(=O)c1cccc2sc(Cl)nc12,-7.81% (inactive)
5,COc1cccc(CN2CCCN(c3nc(Cc4ccccc4)nc4c3c(C)nn4-c3ccc(F)cc3)CC2)c1,-3.74% (inactive)
6,COc1cccc(-c2nn(Cc3ccccc3)c(=O)c3nc(C)sc23)c1,-0.0493% (inactive)
7,Cc1cc(=O)n(-c2ccc(S(=O)(=O)O)cc2C)[nH]1,-8.43% (inactive)
8,COC(=O)c1c(C)[nH]c(C(=O)N2CCCC2c2ccc(OC)cc2)c1C (centres undefined),-3.09% (inactive)
9,NC(=O)COc1ccc(C(=O)N2CCCC2CCc2ccccc2)cc1 (centres undefined),-3.77% (inactive)
10,COCCNC(=O)c1ccc(CSc2nnc(Cc3ccccc3)n2-c2ccc(OC)cc2)cc1,5.06% (inactive)
11,CCc1[nH]n(-c2ccc(Cl)c(Cl)c2)c(=O)c1C1=C([n+]2cccc(C)c2)C(=O)N(CC(C)C)C1=O,-10.4% (inactive)
12,Cc1nn(C)c2ncc(C(=O)NCCn3cnnc3C(C)C)cc12,1.28% (inactive)
13,N#Cc1cccc(NC(=O)CN(Cc2ccco2)Cc2cccs2)c1,-0.473% (inactive)
14,COc1ccc(-n2nnnc2SCCC#N)cc1,-7.16% (inactive)
15,CCC(C(=O)N1CCN(C(C(=O)Nc2cccc(Cl)c2)C2CCCC2)CC1)c1ccccc1 (centres undefined),-0.887% (inactive)
16,Cc1ccc(-c2cc(C(=O)O)[nH]n2)c(C)c1,-5.69% (inactive)
17,COc1cc2c(cc1OC)C(C(C)NS(=O)(=O)c1ccccc1)N(Cc1ccccc1F)CC2 (centres undefined),-1.82% (inactive)
18,CC1(C)C(c2ccc(Cl)cc2)=[N+]([O-])C(C)(C)C(c2ccc(Cl)cc2)=[N+]1[O-],-4.69% (inactive)
19,CC(C)CC(CNc1ccc(S(=O)(=O)N2CCCCC2)cc1[N+](=O)[O-])N1CCOCC1 (centres undefined),-5.16% (inactive)
20,CCN1CCN(c2ccccc2NS(=O)(=O)c2cc(Br)ccc2OC)CC1,-2.43% (inactive)
21,O=[N+]([O-])c1cc(S(=O)(=O)C(F)(F)F)ccc1N1CCCC1,-6.28% (inactive)
22,COCCN(CCC(=O)N1CCC(Cc2ccccc2)CC1)c1nc(Cc2cccc(OC)c2)ns1,-5.55% (inactive)
23,CCc1cnc2c(c1SCc1cccc(C(F)(F)F)c1)c(=O)n(C)c(=O)n2C,-9.29% (inactive)

row,Structure (SMILES),inhibition
1,COCCNC(=O)Cn1nc2c(c1NC(=O)c1cc(OC)cc(OC)c1)CSC2,-4.38% (inactive)
2,Cc1ccc(Nc2nc(Nc3cccc(F)c3)nc3nccnc23)cc1Cl,-0.96% (inactive)
3,C=CCN(CC(=O)Nc1ccccc1C#N)S(=O)(=O)c1c(C)cc(C)cc1C,-5.26% (inactive)
4,COc1cc(CN(C)C(=O)c2cc(N3CCN(c4cccc(C(F)(F)F)c4)CC3)nc3ccccc23)cc(OC)c1OC,-6.59% (inactive)
5,CN1CCN(C(=O)c2cc(COc3ccc(-n4cncn4)cc3)on2)CC1c1ccccc1 (centres undefined),-7.12% (inactive) and -3.64% (inactive)
6,Cc1ccc(S(=O)(=O)N2CCCC2c2nc3ccccc3[nH]2)c(C)c1 (centres undefined),-4.68% (inactive)
7,C=CC(=O)Nc1ccc2ncnc(Nc3ccc(OCc4cccc(F)c4)c(Cl)c3)c2c1,43.2% (active)
8,COc1cccc(C2Nc3ccccc3N=C3CC(C)(C)CC(=O)C32)c1OC (centres undefined),-3.94% (inactive)
9,NC(=O)C1CCCN1C(=O)NC(=O)CSc1ccccc1Cl (centres undefined),20.8% (inactive)
10,Cc1cc(-c2n[nH]c(=O)n2CCc2ccc(F)cc2)n(C)n1,2.4% (inactive)
11,CC(C)(CCl)C(=O)N1CCN(c2ncnc3c2nnn3-c2cccc(F)c2)CC1,-5.18% (inactive)
12,CC(C)(C)c1cc2nc(-c3ccccc3)cc(C(=O)NC3CCCCNC3=O)n2n1 (centres undefined),1.91% (inactive) and -3.83% (inactive)
13,N#CC(=C1NS(=O)(=O)c2ccccc21)c1nc2ccccc2n1Cc1ccccc1,-6.01% (inactive)
14,COCCCN(CC(=O)N(Cc1ccc2c(c1)OCO2)Cc1cccs1)C(=O)C1C[C@H]1c1ccccc1 (some centres undefined),-8.64% (inactive)
15,CC(CN1CCOCC1)NC(=O)N1CCCc2cc(F)c(F)cc21 (centres undefined),-4.63% (inactive)
16,CC(C)(CNC(=O)c1cc2cccc(F)c2o1)C1CCCCO1 (centres undefined),-5.71% (inactive)
17,Cc1ccc(CN(CCc2c[nH]c3ccccc23)C(=O)CN(C(=O)c2ccc([N+](=O)[O-])cc2)C(C)C)cc1,-6.46% (inactive)
18,CC(=O)c1cccc(N2C(=O)C3C4C=CC(C5CC45)C3C2=O)c1 (centres undefined),-3.94% (inactive)
19,CCc1c(C(=O)N2CCCC2)c(CC(C)C)nn1-c1ccc(Cl)cc1,-4.87% (inactive)
20,O=C(CSc1nc(=O)n(CCCN2CCOCC2)c2c1CCC2)N1CCc2ccccc21,-6% (inactive)
21,Cc1csc(C2CCN(S(=O)(=O)c3ccc(F)cc3Cl)CC2)n1,-7.52% (inactive)
22,N#CC1C(=N)SC(=N)C(C#N)C1c1ccco1 (centres undefined),53.9% (active)
23,CC1(C(=O)NCc2cccs2)CCN1Cc1ccc2c(c1)OCCO2 (centres undefined),-11% (inactive)

row,Structure (SMILES),inhibition
1,COc1cc(C(=O)n2nc(C)c(Sc3ccccc3[N+](=O)[O-])c2C)cc(OC)c1OC,-6.71% (inactive)
2,CCCCS(=O)(=O)N1CCCN(c2nc(CCC)nc3onc(-c4cccc(C(F)(F)F)c4)c23)CC1,-3.14% (inactive)
3,O=C(O)c1cc(-c2ccco2)nn1-c1ccccc1Cl,-7.88% (inactive)
4,CCOc1cccc(-c2ccc(Nc3ccc(OC)cc3C)nc2)c1,-0.0439% (inactive)
5,C=CCNCc1cnc(S(=O)(=O)Cc2ccc(F)cc2)n1C(C)C,-5.49% (inactive)
6,COc1cccc(CSc2nnc(CNC(=O)Nc3cc(C(F)(F)F)cc(C(F)(F)F)c3)n2-c2ccc(C)cc2)c1,-18% (inactive)
7,CCc1nc2ccc(C(=O)NCCNC(C)=O)cn2c1N(CC)Cc1cccc(Br)c1,-6.29% (inactive)
8,OC(COCc1ccco1)CN(Cc1ccccc1)C1CC1 (centres undefined),1.45% (inactive)
9,CS(=O)(=O)c1ccc(-c2ccc(NS(=O)(=O)c3cccs3)cc2)nn1,-9.35% (inactive)
10,O=C(O)CCCc1ccc(Br)s1,74.1% (active)
11,O=C(NNc1cccc(Cl)c1)[C@@H]1CCCN1c1nccc(Nc2ccccc2)n1,-0.74% (inactive)
12,CCC(C)(C)NC(=O)[C@H](CC(C)C)N1CC[C@@]2(CCCN2C(=O)CCC(C)=O)C1=O,0.355% (inactive)
13,CC1c2ccsc2CCN1C(=O)Cc1csc(-c2ccsc2)n1 (centres undefined),-10.7% (inactive)
14,N#Cc1cccc(COc2ccc(NC(=O)NCCO)cc2Cl)c1,0.266% (inactive)
15,O=C1c2cccc3cccc(c23)C(=O)N1CCCCCc1n[nH]c(=S)o1,-2.3% (inactive)
16,Cc1ccc(CSc2nc(=O)n(CCO)c3c2CCC3)cc1,-6.25% (inactive)
17,CC(C)CNC(=O)c1c(O)nc2sccn2c1=O,-9.43% (inactive)
18,C(=C\c1ccccc1)/CSc1nnc2c(n1)[nH]c1ccccc12,-6.1% (inactive)
19,Cc1nn(C)c(C)c1CN(C(=O)C1CC(=O)N(CC(C)C)C1)C1CC1 (centres undefined),-3.8% (inactive)
20,CC(=O)CC1C(CC(=O)O)C1(C)C (centres undefined),-5.25% (inactive)
21,N#CC1C(=N)C(C#N)(C#N)C(c2ccco2)C2CCCC=C12 (centres undefined),-7.43% (inactive)
22,O=[N+]([O-])c1cc(S(=O)(=O)C(F)(F)F)ccc1Oc1ccc2oc3c(c2c1)CCCC3,50.2% (active)
23,Cc1cccc(S(=O)(=O)N2CCN(c3cc(-n4ccnc4)nc(C)n3)CC2)c1,-1.12% (inactive)
